From PubChem BioAssay (NCI)
About 83,000 compounds went through this panel and 20% of them were active in at least one assay; those are over-represented in the sample as a whole.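 How to read the values: 0–100, growth inhibition (40 = 60% inhibited); 0, no net growth; -100 to 0, cell death (-40 = 40% of starting cells died; -100 = all dead).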 A number with no mark means an inactive call. The source made the active and inactive calls. Rule for the calls: active = growth percent below 10; inactive = the rest.

Experiments:
Assay in all cases: NCI-60 one-dose screen, 48 h (100 = growth as untreated, 0 = no growth, -100 = all killed)
Conditions in all cases: 10 µM unless noted
[1] = test system: HCT-15 colon
[2] = test system: HT29 colon
[3] = test system: SNB-75 CNS
[4] = test system: SNB-19 CNS
[5] = test system: U251 CNS
[6] = test system: PC-3 prostate
[7] = test system: SK-MEL-5 melanoma
[8] = test system: UACC-62 melanoma
[9] = test system: LOX IMVI melanoma
[10] = test system: SK-MEL-28 melanoma

| Structure (SMILES) | growth [1] | growth [2] | growth [3] | growth [4] | growth [5] | growth [6] | growth [7] | growth [8] | growth [9] | growth [10] |
| --- | --- | --- | --- | --- | --- | --- | --- | --- | --- | --- |
| COc1ccc2c3c([nH]c2c1)C(=O)c1nc(C)ccc1C3=O | 22.3% | 74.9% | -4.19% (active) | 46.1% | 45.6% | 45.7% | -95.1% (active) | -29.3% (active) | 19.1% | 83.7% |
| CN1CCN(c2ccc(C(=O)Nc3cccc(C#Cc4cccc5[nH]nc(N)c45)c3)cc2C(F)(F)F)CC1 | -53.9% (active) | -35.9% (active) | -38.2% (active) | -78.4% (active) | -69.1% (active) | -75.4% (active) | -27.8% (active) | -79.2% (active) | -93.8% (active) | -66.4% (active) |
| C=C(C)[C@@H]1CC[C@]2(C(=O)NCC#CCN3CCN(C)CC3)CC[C@]3(C)[C@H](CC[C@@H]4[C@@](C)(CCC#N)[C@H](C(=C)C)CC[C@]43C)[C@@H]12 | 20% | -12.7% (active) | 64.7% | 78.2% | 45.3% | 35.5% | 64.6% | -8.49% (active) | 10.4% | 78.1% |
| COc1ccc2cc(-c3ccc(NC(C)=O)c(=O)o3)ccc2c1 | 100% | 87.9% | 97.4% | 94.1% | 96% | 89.1% | 102% | 94.8% | 104% | 104% |
| O=C(Nc1ccc(NC(=O)c2cc(=O)[nH]c3ccccc23)cc1)Nc1cccc(C(F)(F)F)c1 | 95.3% | 67.8% | 58.5% | 23.8% | 19.5% | 69.8% | 69.9% | 68% | 21% | 63.6% |
| C[C@H](NC(=O)[C@@H](C)N)[C@H](Oc1ccc2c(cnn2-c2ccc(F)cc2)c1)c1ccc2c(c1)OCCO2 | 34% | 2.47% (active) | 61.6% | 65.9% | 34.7% | 44% | -70% (active) | -22.3% (active) | -67.3% (active) | -66.7% (active) |
| C/C(=N/O)c1ccc(F)cc1 | 11.5% | 16.5% | 123% | 87.8% | 83.2% | 75.5% | 89.2% | 78.3% | 69.5% | 126% |
| COc1ccc2[nH]cc(C(c3cc(F)cc(F)c3)c3c[nH]c4ccc(OC)cc34)c2c1 | 65.2% | 81.5% | 85.9% | 82.9% | 86.8% | 50.2% | 91.7% | 85.5% | 67.3% | 105% |
| CN1CCN(c2ccc(NC(=O)c3nc4ccc5[nH]ncc5c4c4c3CCCC4)cc2C(F)(F)F)CC1 | 2.8% (active) | 20.5% | 84.7% | 81.6% | 78% | 65.4% | 75.8% | 89% | -81.7% (active) | 89.5% |
| Cc1cc2c(O)c(-c3cc(Cl)ccc3Cl)c3sc(=O)oc3c2cc1C | 74.5% | 103% | 61.2% | 77.6% | 45.4% | 29.2% | 42.5% | 52.2% | 78.4% | 81% |
| COc1cccc(CNc2ncnc3c2ncn3C2OC(CO)C(O)C2O)c1O (stereo not given) | 4.06% (active) | 26.5% | -12.4% (active) | 31.2% | 12.6% | 15.7% | 14.4% | 6.74% (active) | -0.915% (active) | 29% |
| O=C(Nc1cc(Cl)ccc1O)c1ccc(Nc2ccnc(C(F)(F)F)c2)cc1 | 30.9% | 95.5% | 69.2% | 24.6% | 31.7% | 14.7% | 47.1% | 27.7% | 27.8% | 83.6% |
| COc1ccc(CC(C#N)c2cc3ccccc3[nH]2)cc1 (stereo not given) | 91.5% | 96.5% | 78.2% | 92.8% | 89.3% | 75.6% | 91.6% | 75% | 92% | 95% |
